Nine compounds from PubChem BioAssay (NCATS) can be followed below.

Each structure is given as a SMILES string. Values without a mark were called inactive. Results filed as inconclusive are left out. The source made the active and inactive calls. Unless noted, the call rests on the fitted dose curve; in most records, active means well fitted curve in either direction with a large enough effect (not every such curve was filed as active); inconclusive means small, poorly fitted or top-dose-only effect, or another doubt; inactive means flat fitted curve, though single readings scatter. Bounds are passed on as bounds.

The nature of assay [1]: AP1 Signaling Pathway (AID 357). Further: on the % scale 0 is the no-effect control and ±100 the full control effect. The method, boiled down: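 AP-1-bla ME-180 cells with beta-lactamase reporter under AP-1 response element, stimulated with EC50 EGF; compounds titrated, 5 hours at 37 degrees Celsius. CCF4 read at 460/530 nm ratio; positive and negative modulators judged by AC50.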
The nature of assay [2]: NFAT Signaling Pathway (AID 444).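 Further: carbachol stimulus at about its EC50 of 1 µM final; on the % scale 0 is the no-effect control and ±100 the full control effect.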 Conditions: Jurkat NFAT-bla M1, carbachol, beta-lactamase ratio, 5 h; at 17.2 µM (top of the series) unless noted. The method, boiled down:
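Jurkat cells carrying an NFAT-driven β-lactamase reporter and co-transfected muscarinic M1 receptor were treated with compound plus carbachol (1 uM final, an EC50 level) for 5 h at 37 °C. CCF4 loading followed for 1 h at RT; 460/530 nm ratio gave %activity.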

Assay [3] can be described thus: Stat Signaling Pathway (AID 446).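 Further: ME-180 cervical cancer cells given 40 pM IL-6 alongside compound; SIE-controlled beta-lactamase reporter measured as 460/530 nm FRET emission ratio; on the % scale 0 is the no-effect control and ±100 the full control effect.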 The method, boiled down: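 ME-180 cells carrying a SIE-driven beta-lactamase reporter are stimulated with 40 pM IL-6 for 5 h at 37C in the presence of compound. The 460/530 nm FRET substrate ratio is read after 2.5 h at RT. Data are normalised to 300 pM IL-6 and to 125 nM JAK inhibitor controls.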
Assay [4] addresses Glucocorticoid receptor (Homo sapiens) (UniProt P04150). The experiment in a line: GR-GFP Redistribution (AID 450;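 active means compounds whose dose series gives a full or clear partial fitted curve of increased nuclear translocation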; further: potency means the concentration at half of the fitted maximal effect). The following applies: U2OS GR-GFP nuclear translocation, laser cytometry, 2 h.
In assay [5] the target is Cytochrome P450 1A2 (Homo sapiens) (UniProt P05177). The experiment in a line: p450-cyp1a2 (AID 410; calls by dose curve;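 further: -100% = full effect of reference inhibitor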). An outline of the steps: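 Luminescent readout of luciferin formed from Luciferin-ME by human CYP1A2; data normalized against complete inhibition by 57 uM furafylline. Enzyme 20nM, substrate 100uM at Km, 100mM KPO4 buffer, 60 min reaction at room temperature.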
Chain of Cytochrome P450 1A2 (Homo sapiens) (P05177 whole entry, looked up): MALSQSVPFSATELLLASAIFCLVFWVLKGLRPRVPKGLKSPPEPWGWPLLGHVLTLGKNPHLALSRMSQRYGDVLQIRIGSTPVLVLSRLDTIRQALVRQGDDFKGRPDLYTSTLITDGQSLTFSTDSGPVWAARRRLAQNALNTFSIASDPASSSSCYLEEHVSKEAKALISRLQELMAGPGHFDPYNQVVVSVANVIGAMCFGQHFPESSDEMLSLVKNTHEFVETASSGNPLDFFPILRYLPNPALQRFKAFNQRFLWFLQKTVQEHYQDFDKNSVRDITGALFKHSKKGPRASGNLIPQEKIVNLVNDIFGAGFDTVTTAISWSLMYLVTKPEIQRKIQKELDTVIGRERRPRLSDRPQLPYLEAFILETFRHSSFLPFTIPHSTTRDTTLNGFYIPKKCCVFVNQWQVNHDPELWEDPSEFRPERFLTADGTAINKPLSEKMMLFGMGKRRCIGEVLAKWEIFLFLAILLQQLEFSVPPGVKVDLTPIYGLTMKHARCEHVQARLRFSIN
Assay [6] addresses Glucocorticoid receptor (Homo sapiens) (UniProt P04150). In words: GR-EFC Redistribution (AID 451; calls by dose curve; further: potency means the concentration at half of the fitted maximal effect). The following applies: CHO-K1 GR-EFC translocation, beta-gal luminescence, 2 h. An outline of the steps:
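CHO-K1 cells stably expressing nuclear-localized β-gal enzyme acceptor and GR fused C-terminally to the enzyme donor fragment; ligand-driven nuclear translocation restores β-gal by complementation. Compounds titrated up to 46 uM final, 2 h at 37 °C; luminescence read.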

Assay [7] concerns the target Mitogen-activated protein kinase 10 (Mus musculus) (UniProt Q61831). The experiment in a line: JNK3 AlphaScreen Assay (AID 530).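 Further: kinase came from lysate of stimulated human HepG2 cells.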 Further: potency means the concentration at half of the fitted maximal effect.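 On activity change, negative = inhibition: signal reports phosphorylation of biotinylated GST-cJun 1-79 at Ser73 with 10 µM ATP; on the % scale 0 is the no-effect control and ±100 the full control effect.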 The method, boiled down:
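Inhibitors reduce antibody binding to phosphorylated biotin-cJun, lowering AlphaScreen luminescence. Lysates from HepG2 cells pre-activated by IL-1beta plus TNF-alpha supplied JNK3; compounds were titrated.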
For orientation: Bead proximity is the source of the signal in Alpha formats.

In assay [8] the target is 3',5'-cyclic-AMP phosphodiesterase 4B (Homo sapiens) (UniProt Q07343). The experiment in a line: qHTS Assay for Inhibitors of PDE-IV (AID 607; active means well fitted activation curve with a large enough effect in the main read-out, with a control signal flat, not every such curve was filed as active; further: % of control where 0% means no effect). The method, boiled down:
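HEK293 ACTOne cells with CNG channel (1000/well), endogenous PDE4; membrane potential dye, compounds up to 22.9 uM final. Fluorescence Ex 535/Em 590; RO 20-1724 (100 uM final) as reference.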
In general terms: In qHTS, concentration-response curves come from the screen itself.

Assay [9] concerns the target Lysosomal acid glucosylceramidase (Homo sapiens) (UniProt P04062). In words: Glucocerebrosidase-p2 (AID 348; in the data active means potency below about 10 µM; further: potency means the concentration at half of the fitted maximal effect). Conditions: purified GBA, blue fluorogenic substrate, 40 min. The method, boiled down:
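Compounds titrated from 0.6 nM upwards against 0.2 nM enzyme in pH 5.9 citric acid/KH2PO4, taurocholate, tween-20; blue fluorogenic substrate 80 uM, 40 min room temperature, stopped and read Ex 365/Em 440 for AC50.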

A short description of assay [10]: Cell Viability - BJ (AID 421; calls by dose curve;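 further: potency means the concentration at half of the fitted maximal effect; cells exposed to compound for 40 hours at 37 °C before readout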). Conditions: BJ fibroblast viability, qHTS. The method, boiled down: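 Normal human BJ foreskin fibroblasts, 1500/well in complete medium, treated 40 hr at 37 °C. Cellular ATP by CellTiter-Glo luminescence; normalized to DMSO and 100 uM tamoxifen, AC50 from Hill fit.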
Assay [11] is described as follows: Cell Viability - Jurkat (AID 426;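 active means dose-dependent loss of cell ATP signal giving a full or clear fitted curve, ranked by lower potency value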; further: potency means the concentration at half of the fitted maximal effect). The following applies: qHTS. The method, boiled down: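 qHTS, 1536-well; Jurkat E6-1, 5000 cells/well, complete medium; cpd 40 hr, 37 °C; CellTiter-Glo 20 min RT; luminescence. AC50 by Hill fit.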
Assay [12] in a line: Cell Viability - Hek293 (AID 427;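 active means compounds whose dose-response curve shows a full or clear partial loss of cell viability, called from curve shape rather than a numeric limit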;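 further: potency means the concentration at half of the fitted maximal effect; cells exposed to compound for 40 hours at 37 °C before reading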). The following applies: qHTS. An outline of the steps: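 HEK293 cells in complete medium were exposed to compound for 40 hr at 37 °C, then cellular ATP was read by CellTiter-Glo luminescence. Data were normalized to DMSO (basal) and 100 uM tamoxifen (100% inhibition), and AC50 came from Hill fits.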
The nature of assay [13]: Cell Viability - HepG2 (AID 433; calls by dose curve;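 further: potency means the concentration at half of the fitted maximal effect; potency for ATP loss meaning cytotoxicity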). The following applies: qHTS. The method, boiled down: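 ATP luminescence (CellTiter-Glo) after 40 h compound exposure, 37 °C, HepG2, 1500 cells/well, complete medium. Normalized: DMSO = basal, 100 uM tamoxifen = 100% inhibition. AC50 via standard Hill equation.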
Assay [14] in a line: Cell Viability - MRC5 (AID 434; calls by dose curve;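 further: potency means the concentration at half of the fitted maximal effect; potency reflects cytotoxicity seen as loss of intracellular ATP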). The following applies: MRC5 lung fibroblast viability, qHTS. The method, boiled down: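 MRC5 normal human lung fibroblasts (1500/well) were treated with compounds for 40 hr at 37 °C in complete medium, and viable cells were measured as intracellular ATP by CellTiter-Glo luminescence. AC50 came from Hill fits, normalized to DMSO and 100 uM tamoxifen.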

A short description of assay [15]: Cell Viability - N2a (AID 540; active means well fitted curve in the direction sought with a large enough effect; an effect the other way counts as inactive or inconclusive; further: nearly all actives have a fitted effect of over 45% in size; further: potency means the concentration at half of the fitted maximal effect;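 on activity change, negative = cytotoxicity: plate controls were DMSO alone for no effect and tamoxifen control for full effect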). An outline of the steps:
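Luminescent ATP signal (CellTiter-Glo, 20 min at room temperature) served as the viability read-out after N2a cells were treated with compounds for 40 hours at 37 °C. Concentration-response data were fitted to the Hill equation for AC50.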

Assay [16] can be described thus: Cell Viability - NIH 3T3 (AID 541; active means well fitted curve in the direction sought with a large enough effect; an effect the other way counts as inactive or inconclusive;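 further: plate controls were DMSO alone for no effect and tamoxifen positive control for full effect; nearly all actives have a fitted effect of over 25% in size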). The following applies: NIH 3T3 cell viability, qHTS; activity change, negative = cytotoxicity: at 92.2 µM (top of the series). The method, boiled down:
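Luminescent ATP signal (CellTiter-Glo) served as the viability read-out after NIH 3T3 cells were exposed to compounds over a concentration range for 40 hr at 37 °C. Hill-equation modelling of concentration-response data gave AC50.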

The nature of assay [17]: Cell Viability - H-4-II-E (AID 543; active means well fitted curve in the direction sought with a large enough effect; an effect the other way counts as inactive or inconclusive; further: nearly all actives have a fitted effect of over 35% in size; further: potency means the concentration at half of the fitted maximal effect). An outline of the steps: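 Luminescent ATP signal (CellTiter-Glo) served as the viability read-out, with cytotoxicity seen as a concentration-dependent ATP drop. Cells were treated for 40 hours in complete medium. AC50 values derive from Hill-equation modelling.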
Assay [18] is described as follows: Cell Viability - SH-SY5Y (AID 544; active means well fitted curve in the direction sought with a large enough effect; an effect the other way counts as inactive or inconclusive; further: nearly all actives have a fitted effect of over 55% in size; further: potency means the concentration at half of the fitted maximal effect;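 on viability change, negative = cytotoxic: 0% = DMSO alone and -100% = 100 µM tamoxifen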). The following applies: SH-SY5Y neuroblastoma cell viability; viability change, negative = cytotoxic: at 92.2 µM (top of the series). An outline of the steps:
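Luminescent ATP read-out (CellTiter-Glo) measures loss of viable SH-SY5Y neuroblastoma cells after 40 hr compound exposure at 37 °C. AC50 values derive from standard Hill modelling of qHTS concentration-response data.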

A short description of assay [19]: Cell Viability - Renal Proximal Tubule (AID 545; active means well fitted curve in the direction sought with a large enough effect; an effect the other way counts as inactive or inconclusive;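 further: 0% = DMSO only and -100% = 100 µM tamoxifen; nearly all actives have a fitted effect of over 40% in size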). The method, boiled down: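 Rat kidney proximal tubule cells, freshly isolated; 1000 cells/well, 5 hr settle, compound 40 hr 37 °C. CellTiter-Glo 20 min RT, luminescence read. AC50 by standard Hill fit.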
Assay [20] in a line: Cellular Toxicity (caspase-3) HepG2 (AID 654; active means well fitted curve in the direction sought with a large enough effect; an effect the other way counts as inactive or inconclusive;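 further: cells exposed to compound for 16 hours before reading; 0% = DMSO alone and 100% = caspase signal from 100 µM tamoxifen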). An outline of the steps: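 Cells plated 5 hr at 37 °C, compound added, incubated 16 hr at 37 °C. Caspase-Glo 3/7 reagent followed, 20 min at room temperature, then luminescence read. Activation scored as signal increase; AC50 from Hill fit.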

Chain of 3',5'-cyclic-AMP phosphodiesterase 4B (Homo sapiens) (Q07343 whole entry, looked up): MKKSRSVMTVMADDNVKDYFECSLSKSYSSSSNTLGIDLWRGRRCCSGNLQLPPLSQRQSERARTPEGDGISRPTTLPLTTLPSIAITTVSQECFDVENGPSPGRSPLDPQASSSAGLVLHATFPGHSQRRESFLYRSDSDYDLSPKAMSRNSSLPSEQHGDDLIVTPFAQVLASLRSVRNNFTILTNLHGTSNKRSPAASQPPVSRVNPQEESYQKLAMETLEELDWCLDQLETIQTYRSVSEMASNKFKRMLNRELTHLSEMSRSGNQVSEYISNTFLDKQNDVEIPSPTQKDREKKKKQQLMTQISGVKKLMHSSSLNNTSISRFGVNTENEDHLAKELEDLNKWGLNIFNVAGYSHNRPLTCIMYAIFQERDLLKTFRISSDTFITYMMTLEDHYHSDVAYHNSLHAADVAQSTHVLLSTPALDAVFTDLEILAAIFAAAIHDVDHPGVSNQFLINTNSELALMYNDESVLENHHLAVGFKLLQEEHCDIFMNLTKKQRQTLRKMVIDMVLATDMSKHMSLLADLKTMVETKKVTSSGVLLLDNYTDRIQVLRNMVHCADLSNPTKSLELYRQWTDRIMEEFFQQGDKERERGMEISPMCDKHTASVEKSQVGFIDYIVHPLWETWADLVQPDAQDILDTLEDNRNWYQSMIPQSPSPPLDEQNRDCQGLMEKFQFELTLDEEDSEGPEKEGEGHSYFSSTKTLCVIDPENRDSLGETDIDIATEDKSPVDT
Chain of Glucocorticoid receptor (Homo sapiens) (P04150 whole entry, looked up, the tested form may be a part): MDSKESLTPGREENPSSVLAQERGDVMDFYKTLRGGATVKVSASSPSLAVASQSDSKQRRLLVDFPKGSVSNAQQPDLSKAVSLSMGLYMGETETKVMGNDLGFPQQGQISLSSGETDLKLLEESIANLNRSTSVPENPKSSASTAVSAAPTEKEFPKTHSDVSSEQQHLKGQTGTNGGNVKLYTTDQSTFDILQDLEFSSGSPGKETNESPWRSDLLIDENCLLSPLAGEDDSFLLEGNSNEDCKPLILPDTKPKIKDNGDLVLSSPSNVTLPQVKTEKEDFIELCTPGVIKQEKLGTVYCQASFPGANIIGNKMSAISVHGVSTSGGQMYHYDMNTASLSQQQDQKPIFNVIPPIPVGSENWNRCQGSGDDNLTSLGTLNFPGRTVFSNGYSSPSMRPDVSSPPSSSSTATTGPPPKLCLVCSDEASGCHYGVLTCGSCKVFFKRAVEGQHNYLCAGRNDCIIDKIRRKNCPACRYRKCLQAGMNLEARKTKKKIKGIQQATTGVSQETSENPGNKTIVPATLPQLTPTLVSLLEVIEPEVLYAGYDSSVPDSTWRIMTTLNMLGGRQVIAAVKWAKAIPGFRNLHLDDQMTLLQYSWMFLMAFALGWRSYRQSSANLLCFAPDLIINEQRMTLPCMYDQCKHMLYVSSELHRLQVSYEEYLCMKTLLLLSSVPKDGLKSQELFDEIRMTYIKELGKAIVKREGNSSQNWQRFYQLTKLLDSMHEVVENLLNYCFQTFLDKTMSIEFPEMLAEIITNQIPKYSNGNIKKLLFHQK
Chain of Lysosomal acid glucosylceramidase (Homo sapiens) (P04062 whole entry, looked up): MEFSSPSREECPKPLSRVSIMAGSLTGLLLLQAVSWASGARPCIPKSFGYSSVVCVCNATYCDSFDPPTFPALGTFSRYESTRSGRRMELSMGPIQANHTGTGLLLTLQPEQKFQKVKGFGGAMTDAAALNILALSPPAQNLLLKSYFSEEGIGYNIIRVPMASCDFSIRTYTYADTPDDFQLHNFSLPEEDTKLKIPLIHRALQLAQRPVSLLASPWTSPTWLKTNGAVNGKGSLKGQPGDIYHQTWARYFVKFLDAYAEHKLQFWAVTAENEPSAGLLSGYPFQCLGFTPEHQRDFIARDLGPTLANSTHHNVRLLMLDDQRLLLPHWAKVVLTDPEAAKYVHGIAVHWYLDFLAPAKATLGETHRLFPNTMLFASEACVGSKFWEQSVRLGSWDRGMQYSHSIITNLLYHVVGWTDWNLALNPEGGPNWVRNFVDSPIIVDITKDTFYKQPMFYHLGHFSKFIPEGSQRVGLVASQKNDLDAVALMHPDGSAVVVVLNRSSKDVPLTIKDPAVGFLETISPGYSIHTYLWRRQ

As for `CC(C)(C)NCC(O)COc1cccc2c1C[C@H](O)[C@H](O)C2` (some centres not stated), the result in assay [1] and in assay [3] was inactive. Also, the activity change, negative = inhibition in assay [2] was 1.44%. The Potency in assay [4] was > 20.6 µM.

Turning to `O=C1C(O)=C(O)C(=O)C(O)=C1O`, the result in assay [1], in [3] and in assay [8] was inactive. Besides, the Potency entry in [5] and in assay [7] was “inactive” each time. Also, the activity change, negative = inhibition in assay [2] is -6.65%. Further, the Potency in assay [4] and in assay [6] was > 20.6 µM throughout.

For the compound `O=C(O)CCNC(=O)c1ccccc1`, the result in assay [1] and in assay [3] was inactive. The activity change, negative = inhibition in assay [2] was 3.54%. In addition, the Potency in assay [4] was > 20.6 µM.

Turning to `O=C(O)CCc1nc2ccccc2[nH]1`, the Potency in assay [9] is > 11.4 µM. Moreover, the compound was classed as inactive in assay [1], in assay [3] and in [8]. The activity change, negative = inhibition in assay [2] was 5.96% [at 7.69 µM]. Besides, the Potency result in assay [7] was “inactive”.

`CN1CCc2cccc3c2[C@H]1Cc1ccc(O)c(O)c1-3`: the Potency was > 46 µM in assay [4], > 46 µM in assay [6] and 6.31 µM (active) in assay [7]. Moreover, the result in assay [8] was inactive.

`OC[C@H]1O[C@@H]2O[C@H]3[C@H](O)[C@@H](O)[C@@H](O[C@H]4[C@H](O)[C@@H](O)[C@@H](O[C@H]5[C@H](O)[C@@H](O)[C@@H](O[C@H]6[C@H](O)[C@@H](O)[C@@H](O[C@H]7[C@H](O)[C@@H](O)[C@@H](O[C@H]8[C@H](O)[C@@H](O)[C@@H](O[C@H]1[C@H](O)[C@H]2O)O[C@@H]8CO)O[C@@H]7CO)O[C@@H]6CO)O[C@@H]5CO)O[C@@H]4CO)O[C@@H]3CO`: the Potency in assay [10], in assay [11], in assay [12], in assay [13] and in [14] was > 92 µM throughout. The Potency result in assay [7], in assay [15] and in [17] was “inactive” each time. For the same compound, the activity change, negative = cytotoxicity in assay [16] is 5.27%. The viability change, negative = cytotoxic in assay [18] is -6.32%. The compound was called inactive in assay [19] and in assay [20].

With `c1ccc(CC2=NCCN2)cc1`, the outcome in assay [1], in assay [3] and in assay [8] was inactive. Besides, the activity change, negative = inhibition in [2] was -12.4%. Besides, the Potency entry in assay [7] is “inactive”.

`O=C(O)c1ccc(S(=O)(=O)N(Cl)Cl)cc1`: the Potency in [10], in assay [12], in assay [13] and in assay [14] was > 92 µM in each case. Besides, the Potency entry in assay [7], in assay [15] and in [17] was “inactive” throughout. Moreover, the activity change, negative = cytotoxicity in assay [16] is -11.9%. The viability change, negative = cytotoxic in [18] was -7.18%. For the same compound, the call in assay [19] and in [20] was inactive.

In the case of `Oc1c(Cl)cc(Cl)c(Cl)c1Cc1c(O)c(Cl)cc(Cl)c1Cl`, the Potency in [10] was 0.536 µM; in assay [13], 10.7 µM (active); in assay [15], 0.794 µM (active); in assay [17], 31.6 µM (active); in [18], 15.8 µM (active). For the same compound, the Potency entry in [7] is “inactive”. In addition, the activity change, negative = cytotoxicity in [16] is -102% (active). Also, the compound was classed as inactive in [20].
